# BoNT-F LC inh – BoNT/F light chain protease inhibitors, primary screen, biochemical, flow cytometry, MLPCN library. Botulinum neurotoxin type F light chain protease (Clostridium botulinum). Multiplex microsphere protease cleavage assay. inhibition, % at 10 µM. 360,000 compounds, 0.22% hits. AID 588497, 2011; in the data active = inhibition above about 35%, passing the limit was not always enough; inconclusive = no clear call, values can overlap the other calls
# VHR inh abs – VHR1 phosphatase inhibitors, primary screen, biochemical, absorbance, uHTS | recombinant VHR phosphatase, pNPP absorbance | inhibition, % at 13.3 µM | AID 1654, 2009 | 290,000 compounds, 0.52% hits | Dual specificity protein phosphatase 3 (Homo sapiens), P51452; in the data active = inhibition above about 50%
# Target sequence (P51452 whole entry, looked up): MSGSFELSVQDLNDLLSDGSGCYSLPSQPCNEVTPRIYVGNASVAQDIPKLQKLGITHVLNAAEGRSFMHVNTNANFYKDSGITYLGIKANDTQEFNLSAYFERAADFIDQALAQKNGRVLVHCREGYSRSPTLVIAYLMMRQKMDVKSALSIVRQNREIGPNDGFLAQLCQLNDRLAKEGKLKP
# Anthrax LF inh2 – Bacillus anthracis LF protease inhibitors, primary screen, biochemical, multiplex microsphere, MLPCN library; 360,000 compounds, 0.12% hits; AID 588501, 2011; Lethal factor (Bacillus anthracis), P15917; multiplex microsphere protease cleavage assay; inhibition, % at 10 µM
# Bead autofluor – counter-screen for toxin protease inhibitors: compound fluorescence; compound autofluorescence counterscreen, microsphere flow cytometry; stronger effect = higher value; fluorescence intensity (test concentration not listed); 360,000 compounds, 3.1% hits; in the data active = fluorescence intensity above about 16000; inconclusive = no clear call, values can overlap the other calls
# SARS 3CLpro inh – SARS-CoV 3CLpro protease inhibitors, primary screen, biochemical, quenched FRET; Replicase polyprotein 1ab (Severe acute respiratory syndrome coronavirus), P0C6X7; recombinant SARS-CoV 3CLpro, quenched FRET peptide cleavage; inhibition, % at 6 µM; 290,000 compounds, 0.14% hits; AID 1706, 2009; in the data active = inhibition above about 12%
# BoNT A protease – BoNT/A light chain protease inhibitors, primary screen, biochemical, flow cytometry, MLPCN library; inhibition, % at 10 µM; AID 588499, 2011; multiplex microsphere protease substrate cleavage; Botulinum neurotoxin type A light chain protease (Clostridium botulinum A str. ATCC 3502); 360,000 compounds, 0.17% hits
# Numbers stand for hits; i = inactive; ? = inconclusive; nt = no result shown. Hits are enriched below; roughly 3.9% of the tested compounds scored in any of these assays. Cut-off read from the data, not from the text of the source, unless noted: active = inhibition above about 30%; inconclusive = no clear call, values can overlap the other calls; inactive = below that.
SMILES,BoNT-F LC inh,VHR inh abs,Anthrax LF inh2,Bead autofluor,SARS 3CLpro inh,BoNT A protease
CCOC(=O)C1=C(c2ccccc2)N=c2s/c(=C\c3ccco3)c(=O)n2C1c1cccs1 (stereo not drawn),i,i,i,i,i,i
COc1ccc(-c2nn3c(-c4cccc(C)c4)nnc3s2)cc1OC,i,nt,i,16794,i,i
ONC(=Nc1ccc(Cl)cc1)c1ccccc1,i,i,i,22689,i,i
CC1(c2ccccc2)NC(=O)N(CC(=O)Nc2ccc(N3CCOCC3)cc2)C1=O (stereo not drawn),i,nt,i,i,nt,i
S=C(Nc1cccnc1)N1CCN(c2ccccc2Cl)CC1,i,i,i,i,i,i
c1ccc(-n2cnc3cc(NCc4cccs4)ccc32)cc1,i,i,i,23254,i,?
O=C1N/C(=C/c2ccc(N3CCOCC3)cc2)C(=O)N1Cc1ccc(F)cc1,i,i,i,18011,i,i
Cc1ccc(C2=NN(S(C)(=O)=O)C(c3cccs3)C2)cc1 (stereo not drawn),i,i,i,?,i,i
CC1CCCCN1C(=O)C1COc2ccccc2O1 (stereo not drawn),i,i,i,i,i,i
O=C1CC(N2CCN(Cc3ccccc3)CC2)C(=O)N1c1ccccc1 (stereo not drawn),i,i,i,23947,i,i
O=S(=O)(/C=C/c1ccccc1)NC1CCCCCC1,i,i,i,i,i,i
O=CNCCCc1nc2ccccc2n1Cc1cccc2ccccc12,i,i,i,20866,i,?
O=c1c2ccccc2nc(-c2ccccc2)n1-c1ccccc1,?,i,i,i,i,i
CCCC(=O)Nc1nc(-c2ccccc2)ns1,i,i,i,i,i,i
CCN(CC(=O)Nc1c(F)cccc1F)C(=O)c1cccn1C,i,nt,i,i,nt,i
Cc1ccc(S(=O)(=O)N2CCOC23CCN(C(=O)C(=O)NCCC(C)C)CC3)cc1,i,nt,i,i,nt,i
CCN(C(=O)Cn1c(=O)n2nc(CCn3nc(C)cc3C)nc2c2ccccc21)c1cccc(C)c1,i,i,i,i,i,i
C=CCn1cc(C(=O)NCCOC)c(=O)c2cc(S(=O)(=O)N(CC)CC)ccc21,i,i,i,16280,i,i
CCc1cccc(C)c1NC(=S)NCc1ccc2[nH]c(C)cc2c1,i,i,i,i,i,40
CC(C)c1ccc(-c2c(C#N)c(N)nc(SCC(=O)N3CCCCCC3)c2C#N)cc1,nt,i,nt,nt,i,nt
CSC1=C(C#N)C(c2ccc(Cl)cc2)C2=C(CC(C)(C)CC2=O)N1 (stereo not drawn),i,i,i,23927,nt,i
CCOC(=O)c1c(NC(=S)Nc2ccccc2)sc2c1CCN(CC)C2,i,i,31.0,i,i,i
CC(=O)c1ccccc1C(=O)N1CCCC(C(=O)c2ccc(C(F)(F)F)cc2)C1 (stereo not drawn),i,i,i,i,i,i
O=C(/C=C/c1cccc(Cl)c1)NCc1ccncc1,i,i,i,i,i,i
CC(N=Cc1cccc(O)c1O)c1ccccc1 (stereo not drawn),i,i,i,22938,i,i
SMILES,BoNT-F LC inh,VHR inh abs,Anthrax LF inh2,Bead autofluor,SARS 3CLpro inh,BoNT A protease
Nc1nnc(SCC(=O)NC23CC4CC(CC(C4)C2)C3)s1,i,i,i,21047,i,i
Cc1ccc2cc(CCNS(=O)(=O)c3ccc(F)cc3)c(=O)[nH]c2c1C,i,i,i,i,i,i
Cn1c(SCC(=O)Nc2ccc(NC(=O)c3ccccc3)cc2)nnc1-c1ccncc1,i,52,i,i,i,i
COc1ccccc1NS(=O)(=O)c1cc(C(=O)N2CC(C)CC(C)C2)ccc1C (stereo not drawn),i,i,i,22186,i,?
O=C(NC12CCC(O)C(SC1)/C2=N/O)c1ccccc1 (stereo not drawn),i,i,i,19906,i,i
COC(=O)c1ccc(-n2nnnc2SCC(=O)NCc2cccc(C(=O)O)c2)cc1,i,i,i,i,i,i
COc1ccc(CNCc2ccncc2)c(OC)c1,i,i,i,i,i,i
CCOc1ccccc1C(=O)N(Cc1ccc(C)o1)C1CCS(=O)(=O)C1 (stereo not drawn),i,i,i,i,i,i
C[C@H]1COc2cccc(N3CCSCC3)c2S(=O)(=O)N1,i,nt,i,i,nt,i
C=CCn1c(CNC(=O)c2ccccc2F)nnc1SCc1nc2ccccc2c(=O)[nH]1,i,52,i,i,i,i
Cn1ccnc1Sc1nc(Nc2cccc(Cl)c2)nc(N2CCOCC2)n1,i,i,i,22665,i,i
COc1ccc(NC(=O)CSc2nc3ccccc3c(=O)n2CCNC(C)=O)c(OC)c1,i,i,i,i,i,i
COc1cccc(-c2cnc3c(c2)C(=O)N([C@H](C)CO)C[C@@H](C)[C@H](CN(C)C(=O)Nc2ccccc2F)O3)c1,i,nt,i,i,nt,i
Cc1cc(C(=O)CSc2nnc(N)s2)c(C)n1CCc1ccc(Cl)cc1,i,i,i,22078,i,?
CCn1c(NC(=O)c2cccs2)c(-c2cccs2)c(=O)c2ccccc21,i,i,i,20705,i,?
COc1cc(OC)cc(C2=Cc3ccc(OC)cc3C(CC(C)=O)N2c2ccc(C#CCCO)cc2)c1 (stereo not drawn),i,nt,i,i,nt,i
CCN(CC)c1ccc(NC(=O)Nc2cccc(C(C)=O)c2)cc1,i,i,i,19762,i,i
COC(=O)c1ccc(NC(=O)C[n+]2ccccc2C)cc1,i,i,i,i,i,i
COC1=C/C(=C/c2c(N)n3cc(C)sc3nc2=O)C=CC1=O,i,i,i,i,i,i
COc1ccc(C2C(=O)N(C3CCCCC3)CC(=O)N2C2CCCCC2)cc1 (stereo not drawn),i,i,i,i,i,i
O=c1nc2n(CCO)c3ccccc3cc-2c(=O)[nH]1,i,nt,i,i,nt,i
O=C(/C=C/c1c(F)cccc1Cl)Nc1ccncc1,i,i,i,i,i,i
COC(=O)C(C)n1nc(C)n(-c2ccc(C)cc2)c1=O (stereo not drawn),i,i,i,22187,i,i
CCCCNC(=O)c1c(C)cc(=O)oc1C,i,i,i,22316,i,i
Cc1cc(C)cc(N(C(=O)c2sc(C)nc2C)C(C(=O)NC(C)(C)C)c2ccncc2)c1 (stereo not drawn),i,i,i,i,i,i
CN(C)S(=O)(=O)c1cc(NC(=O)CN2CCN(c3ccccc3O)CC2)ccc1Cl,i,i,i,i,i,i
